Here are results for 18 compounds from PubChem BioAssay (Tox21).

A short description of test [1]: A CellTox Green Cytotoxicity Assay to monitor cytotoxicity in HEK293 cells - 40 hour (AID 1224871). Also: nearly all actives have a fitted effect of over 45% in size. Also: potency is read from the fitted curve at half-maximal effect. The method in brief: (§1)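 HEK293 cells, 600/well, were preincubated 5 hours and then exposed to compounds at 37 C for up to 40 hours. A cell-impermeant cyanine dye staining dead-cell DNA was read by fluorescence at 0, 8, 16, 24, 32 and 40 h time points.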
A short description of test [2]: qHTS RealTime-Glo MT Cell Viability Assay in HEK293 cells - 16 hour (AID 1224872). Also: nearly all actives have a fitted effect of over 50% in size. Also: potency is read from the fitted curve at half-maximal effect. The method in brief: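 Assay medium contained NanoLuc luciferase plus cell-permeant prosubstrate, added with HEK293 cells at 600 cells/well. After 5 h at 37 C/5% CO2 compounds were added; plates stayed at 37 C for 40 h with serial luminescence reads.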
For orientation: Quantitative high-throughput screening tests each substance at several concentrations.

Test [3] can be described thus: qHTS RealTime-Glo MT Cell Viability Assay in HepG2 cells - 8 hour (AID 1224873). Also: nearly all actives have a fitted effect of over 55% in size. Also: potency is read from the fitted curve at half-maximal effect. The method in brief:
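HepG2 cells mixed with RealTime-Glo MT reagents (NanoLuc plus cell-permeant prosubstrate) were seeded at 600 cells/well, incubated 5 h at 37 C/5% CO2, then pinned with compounds in DMSO; nonlytic luminescence tracked viability during 40 h treatment.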

The nature of test [4]: qHTS RealTime-Glo MT Cell Viability Assay in HEK293 cells - 40 hour (AID 1224874). Also: nearly all actives have a fitted effect of over 50% in size. Also: potency is read from the fitted curve at half-maximal effect. The following applies: RealTime-Glo luminescence; max response: stronger effect = lower value. Summed up:
(§2)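 600 cells/well were plated with the nonlytic NanoLuc/prosubstrate reagent, pre-incubated 5 h, then given 23 nL of compound in DMSO. Incubation at 37 C for 40 h, with luminescence from viable-cell-reduced substrate read repeatedly from 0 h.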

Test [5] in a line: A CellTox Green Cytotoxicity Assay to monitor cytotoxicity in HEK293 cells - 24 hour (AID 1224875). Also: nearly all actives have a fitted effect of over 45% in size. Also: potency is read from the fitted curve at half-maximal effect. As to activity change: series mostly up to about 77 µM. Summed up:
as §1

The nature of test [6]: A CellTox Green Cytotoxicity Assay to monitor cytotoxicity in HepG2 cells - 16 hour (AID 1224876). Also: nearly all actives have a fitted effect of over 45% in size. The method in brief:
(§3)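 HepG2 cells, 600/well, preincubated 5 h with CellTox Green dye, then exposed to Tox21 compounds in DMSO at 37 C for up to 40 h. Dead-cell DNA fluorescence read at the indicated time point.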

The nature of test [7]: qHTS RealTime-Glo MT Cell Viability Assay in HepG2 cells - 32 hour (AID 1224877). Also: nearly all actives have a fitted effect of over 55% in size. Also: potency is read from the fitted curve at half-maximal effect. Summed up: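 qHTS, HepG2, 600 cells/well, RealTime-Glo (NanoLuc + prosubstrate) added with cells; 5 h preincubation; DMSO compound addition; 37 C; luminescence at 0/8/16/24/32/40 h.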
A short description of test [8]: A CellTox Green Cytotoxicity Assay to monitor cytotoxicity in HepG2 cells - 24 hour (AID 1224878). Also: nearly all actives have a fitted effect of over 45% in size. Also: potency is read from the fitted curve at half-maximal effect. The method in brief: as §3
Test [9] can be described thus: A CellTox Green Cytotoxicity Assay to monitor cytotoxicity in HepG2 cells - 40 hour (AID 1224879). Also: nearly all actives have a fitted effect of over 40% in size. Also: potency is read from the fitted curve at half-maximal effect. Summed up: as §3
Test [10] is described as follows: qHTS RealTime-Glo MT Cell Viability Assay in HEK293 cells - 0 hour (AID 1224880). Also: nearly all actives have a fitted effect of over 45% in size. Also: potency is read from the fitted curve at half-maximal effect. The method in brief:
as §2

SMILES strings stand for the structures. Several values for one entry are separate records, joined by “and”; a condition that tells them apart may be missing. Equal values may be shown once. Inconclusive results are not listed. Some structures have more than one record in an assay (separate samples or runs), and their calls can disagree. Activity calls are given as the source filed them. Calls follow the shape of the dose curve; as a rule, active = well fitted curve in the direction sought with a large enough effect in the repeat runs; inconclusive = weak or mixed curves; inactive = no such curve, though single readings can be large; an effect the other way counts as inactive or inconclusive.
% is scaled to controls: 0 for no effect and ±100 for the full control effect.

`C=CCNCC=C`: the Potency entry in test [1], in test [2], in test [3], in [5], in [6] and in test [7] was “inactive” each time. The Potency entry in [8], in test [9] and in [10] was “inactive” in each case. For the same compound, in test [4], the max response was 4.5% (inactive) and 4.18% (inactive).
With `CC(=O)O[C@]1(C(C)=O)CC[C@H]2[C@@H]3C=C(Cl)C4=CC(=O)CC[C@]4(C)[C@H]3CC[C@@]21C`, the Potency entry in test [1], in test [3], in test [5], in [6], in [7] and in test [8] was “inactive” in each case. Also, the Potency entry in test [9] is “inactive”. In addition, the Potency in test [2] is 21.8 µM (active); in test [4] it was 21.8 µM (active) and 10.7 µM (active); in test [10] it was 2.18 µM (active) and 1.69 µM (active).
On to `CC(=O)[C@@]1(O)CC[C@H]2[C@@H]3C[C@H](C)C4=CC(=O)C=C[C@]4(C)[C@@]3(F)[C@@H](O)C[C@@]21C`, for which the Potency result in test [1], in [3], in test [7], in [8] and in test [9] was “inactive” throughout. For the same compound, the Potency in [2] is 38.9 µM (active) and inactive; in [4], 19.5 µM (active); in test [10] it was 5.49 µM (active) and 3.01 µM (active). Also, the max response in [4] is -3.14% (inactive).
With `COc1ccc2nc(N)sc2c1`, the Potency result in test [1], in test [2], in test [3], in test [5], in [6] and in test [7] was “inactive” throughout. Moreover, the Potency entry in [8], in test [9] and in [10] was “inactive” each time. Further, the max response in [4] was 7.94% (inactive).
For the compound `ClC/C=C/CCl`, the Potency result in test [1], in test [2], in [3], in test [5], in test [7] and in test [8] was “inactive” in each case. The Potency entry in [9] and in [10] was “inactive” each time. Also, in [4], the max response is 18.6% (inactive) and 9.13% (inactive).
With `Cc1ccc(C(C)(C)C)cc1`, the Potency entry in test [1], in test [2], in [3], in [5], in [6] and in test [7] was “inactive” throughout. The Potency entry in test [8], in [9] and in [10] was “inactive” each time. For the same compound, the max response in test [4] is 0.538% (inactive).
Take `COCCOCCOCCO`: the Potency entry in test [1], in test [2], in [3], in test [5], in test [7] and in test [8] was “inactive” in each case. Besides, the Potency result in [9] and in test [10] was “inactive” in each case. Further, in test [4], the max response was 4.57% (inactive) and 6.41% (inactive).
With `O=Cc1ccccc1C=O`, the Potency result in test [1], in test [2], in test [3], in test [5], in test [6] and in [7] was “inactive” in each case. Further, in [10], the Potency entry was “inactive”. In test [4], the max response is 0.419% (inactive). Also, the Potency in test [8] is 24.5 µM (active) and inactive; in test [9] it was 21.9 µM (active) and inactive.
With `CC(C)[C@@H]1CC[C@@H](C)CC1=O`, the Potency entry in [1], in test [2], in [3], in test [5], in test [6] and in test [7] was “inactive” each time. Besides, the Potency entry in test [8], in test [9] and in [10] was “inactive” throughout. In addition, in test [4], the max response was -0.963% (inactive) and 5.54% (inactive).
As for `CN(C)CCCN1c2ccccc2Sc2ccc(Cl)cc21`, the Potency in test [1] was 43.6 µM (active); in [2], 30.9 µM (active) and 21.3 µM (active); in test [3], 54.9 µM (active); in [4], 21.9 µM (active) and 21.3 µM (active); in [5], 49 µM (active); in test [7] it was 34.7 µM (active) and 23.9 µM (active). Further, the Potency is 38.9 µM (active) and 21.3 µM (active) in test [8]; 24.5 µM (active) and 21.3 µM (active) in test [9].
Turning to `Oc1c(Cl)ccc(Cl)c1Cl`, the Potency result in [1], in [2], in [3], in test [5], in test [6] and in [7] was “inactive” throughout. Moreover, the Potency result in test [8], in test [9] and in [10] was “inactive” each time. In addition, the max response in test [4] was -14% (inactive) and -18.1% (inactive).
On to `c1ccc2cc3ccccc3cc2c1`, for which the Potency result in [1], in test [2], in test [3], in test [5], in [6] and in [7] was “inactive” in each case. Further, the Potency entry in test [8], in [9] and in test [10] was “inactive” each time. Further, in test [4], the max response is 1.77% (inactive) and 23.2% (inactive).
`Cc1ccc(S(=O)(=O)O)cc1C`: the Potency result in test [1], in test [2], in test [3], in [5], in test [6] and in [7] was “inactive” throughout. For the same compound, the Potency entry in [8], in test [9] and in test [10] was “inactive” in each case. The max response in [4] is -0.252% (inactive) and 9.18% (inactive).
In the case of `C[C@]12C=CC(=O)C=C1CC[C@H]1[C@@H]3C[C@@H](O)[C@](O)(C(=O)CO)[C@@]3(C)C[C@H](O)[C@@]12F`, the Potency result in test [1], in test [2], in test [3], in test [5], in test [6] and in [7] was “inactive” each time. In addition, the Potency result in [8], in [9] and in [10] was “inactive” each time. Also, in test [4], the max response was 1.25% (inactive) and 4.53% (inactive).
Regarding `Cc1ccc([N+](=O)[O-])c(C)c1`, the Potency was 24.6 µM (active) and inactive in test [1]; 38.9 µM (active) and inactive in [2]; 38.9 µM (active) in test [4]; 17.4 µM (active) and inactive in test [9]. The Potency entry in [3], in [5], in test [7], in test [8] and in test [10] was “inactive” throughout. Further, in test [4], the max response is -10.8% (inactive).
On to `C=CCCCCCCCCCC`, for which the Potency entry in [1], in test [2], in test [3], in test [5], in test [6] and in test [7] was “inactive” in each case. Further, the Potency entry in test [8], in test [9] and in test [10] was “inactive” throughout. Moreover, in test [4], the max response is 3.4% (inactive) and -2.24% (inactive).
`O=[Se](O)O`: the Potency in test [1] is 30.9 µM (active); in test [4], 17.4 µM (active); in test [9] it was 24.6 µM (active). In addition, the results for the cytotoxicity increase in test [1] and in [9] were -7.57% [at 15.8 µM] (inactive) and 15.7% [at 15.8 µM] (inactive), respectively. The Potency entry in test [2], in [6] and in test [10] was “inactive” throughout. Also, the activity change, negative = cytotoxic in test [7] was -0.276% [at 15.8 µM] (inactive). Further, in [8], the cytotoxicity is 4.65% [at 15.8 µM] (inactive).
Regarding `Brc1nc2ccccc2s1`, the Potency entry in test [1], in [2], in test [3], in [5], in test [6] and in test [7] was “inactive” each time. Also, the Potency entry in test [8], in test [9] and in [10] was “inactive” throughout. Also, the max response in test [4] is 0.941% (inactive) and 3.88% (inactive).
